The source made the active and inactive calls. The calls were made as follows: active = hit-call score of the fitted dose curve at least 0.9, where 1 is the maximum; inactive = score below 0.9.
Experiments:
Settings in all cases: mRNA level, 48 h; actives raise or lower the signal
[1] = read-out: Cyclin Dependent Kinase Inhibitor 1A (CDKN1A), CDKN1A (gene 1026); experiment: LTEA_HepaRG_CDKN1A: Life Technologies and Expression Analysis (LTEA) Assay for Cyclin Dependent Kinase Inhibitor 1A (CDKN1A) using HepaRG (AID 2283450)
In short: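 Expression quantified by Fluidigm qRT-PCR with ACTB, GAPDH and POLR2A normalization, fitted bidirectionally against 0.5% DMSO. Cells: HepaRG, plated 48 h then treated 48 h in serum-free induction medium, top concentration 100 uM with half-log dilutions.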

[2] = read-out: Cyclin D1 (CCND1), CCND1 (gene 595); experiment: LTEA_HepaRG_CCND1: Life Technologies and Expression Analysis (LTEA) Assay for Cyclin D1 (CCND1) using HepaRG (AID 2283451);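 as to AC50: differentiated human HepaRG liver cells in serum-free induction medium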
In short: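 Expression of CCND1 was quantified by qRT-PCR on Fluidigm arrays using ACTB, GAPDH and POLR2A as reference genes. HepaRG cultures, plated 48 h beforehand, were dosed for 48 h at up to 100 uM (half-log, 8 points) in 0.5% DMSO.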

[3] = read-out: catalase (CAT), CAT (gene 847); experiment: LTEA_HepaRG_CAT: Life Technologies and Expression Analysis (LTEA) Assay for catalase (CAT) using HepaRG (AID 2283452)
In short: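 Expression of CAT was quantified by TaqMan qRT-PCR with ACTB/GAPDH/POLR2A normalization after 48 h chemical exposure of HepaRG. Eight-point half-log series, top 100 uM, in 0.5% DMSO; gain or loss fitted against vehicle.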

[4] = read-out: flavin-containing dimethylaniline monooxygenases 3 (FMO3), FMO3 (gene 2328); experiment: LTEA_HepaRG_FMO3: Life Technologies and Expression Analysis (LTEA) Assay for flavin-containing dimethylaniline monooxygenases 3 (FMO3) using HepaRG (AID 2283453);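 as to AC50: differentiated human HepaRG liver cells in serum-free induction medium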
In short: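 Differentiated HepaRG cells in serum-free induction medium, exposed 48 h in duplicate to 8 half-log concentrations up to 100 uM in 0.5% DMSO. FMO3 mRNA by qRT-PCR, normalized to ACTB, GAPDH, POLR2A; bidirectional fit vs DMSO.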

[5] = read-out: Cytochrome P450 (CYP1A1), CYP1A1 (gene 1543); experiment: LTEA_HepaRG_CYP1A1: Life Technologies and Expression Analysis (LTEA) Assay for Cytochrome P450 (CYP1A1) using HepaRG (AID 2283454)
In short: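 CYP1A1 transcript levels measured by Fluidigm qRT-PCR against three housekeeping genes, 48 h after chemical dosing of human HepaRG cells (highest concentration 100 uM, half-log steps, 0.5% DMSO vehicle). Gain or loss of signal fitted relative to DMSO.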

[6] = read-out: CFLAR gene, CFLAR (gene 8837); experiment: LTEA_HepaRG_CFLAR: Life Technologies and Expression Analysis (LTEA) Assay for CFLAR gene using HepaRG (AID 2283455)
In short: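 HepaRG, 48 h exposure, 8-pt conc-response (100 uM top, half-log), 0.5% DMSO vehicle, duplicates. CFLAR expression by qRT-PCR; ACTB/GAPDH/POLR2A normalization; gain or loss fit vs DMSO baseline.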

[7] = read-out: Forkhead box O1 (FOXO1), FOXO1 (gene 2308); experiment: LTEA_HepaRG_FOXO1: Life Technologies and Expression Analysis (LTEA) Assay for Forkhead box O1 (FOXO1) using HepaRG (AID 2283456)
In short: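 Readout is FOXO1 transcript level by multiplexed qRT-PCR against three housekeeping genes, curve-fitted in both directions relative to 0.5% DMSO vehicle. Human HepaRG cultures received chemicals for 48 h, up to 100 uM in half-log steps.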

[8] = read-out: growth arrest and DNA damage 45 (GADD45A), GADD45A (gene 1647); experiment: LTEA_HepaRG_GADD45A: Life Technologies and Expression Analysis (LTEA) Assay for growth arrest and DNA damage 45 (GADD45A) using HepaRG (AID 2283458)
In short: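 Differentiated HepaRG cells exposed 48 h in serum-free induction medium to 8 concentrations, top 100 uM in half-log steps, 0.5% DMSO. GADD45A mRNA quantified by qRT-PCR, normalized to ACTB, GAPDH and POLR2A; bidirectional fit versus DMSO.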

[9] = read-out: Forkhead box O3 (FOXO3), FOXO3 (gene 2309); experiment: LTEA_HepaRG_FOXO3: Life Technologies and Expression Analysis (LTEA) Assay for Forkhead box O3 (FOXO3) using HepaRG (AID 2283459)
In short: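 HepaRG, 48 h post-dose; 8 conc., half-log from 100 uM, 0.5% DMSO, duplicates; serum-free induction medium. Readout: FOXO3 mRNA, TaqMan qRT-PCR, housekeeping-normalized. Bidirectional curve fit vs DMSO baseline.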

[10] = read-out: ABC Transporter (ABCB1), ABCB1 (gene 5243); experiment: LTEA_HepaRG_ABCB1: Life Technologies and Expression Analysis (LTEA) Assay for ABC Transporter (ABCB1) using HepaRG (AID 2283460)
In short: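 Expression of ABCB1 was quantified by qRT-PCR against three housekeeping genes after human HepaRG cultures received test chemicals for 48 hours. Concentrations spanned eight half-log steps topping at 100 uM in 0.5% DMSO; gain or loss of signal was fitted relative to vehicle.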

[11] = read-out: growth arrest and DNA damage 45 (GADD45B), GADD45B (gene 4616); experiment: LTEA_HepaRG_GADD45B: Life Technologies and Expression Analysis (LTEA) Assay for growth arrest and DNA damage 45 (GADD45B) using HepaRG (AID 2283461)
In short: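 Transcript level quantified by Fluidigm TaqMan qRT-PCR with three housekeeping genes for normalization, analyzed for up- or down-regulation against 0.5% DMSO. HepaRG cultures dosed 48 h at eight half-log concentrations up to 100 uM, duplicates.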

[12] = read-out: ABC Transporter (ABCC3), ABCC3 (gene 8714); experiment: LTEA_HepaRG_ABCC3: Life Technologies and Expression Analysis (LTEA) Assay for ABC Transporter (ABCC3) using HepaRG (AID 2283462)
In short: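 Transcript level by TaqMan qRT-PCR, normalised to three housekeeping genes, fitted in both directions relative to vehicle. Chemicals tested in duplicate at eight half-log concentrations up to 100 uM for 48 h on HepaRG cells (0.5% DMSO).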

[13] = read-out: ABC Transporter (ABCB11), ABCB11 (gene 8647); experiment: LTEA_HepaRG_ABCB11: Life Technologies and Expression Analysis (LTEA) Assay for ABC Transporter (ABCB11) using HepaRG (AID 2283463)
In short: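 ABCB11 transcript levels are read by Fluidigm TaqMan qRT-PCR after 48 h chemical treatment of human HepaRG cells. Concentrations span 100 uM downward in half-log steps with 0.5% DMSO; gain or loss is fitted against DMSO controls.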

[14] = read-out: ABC Transporter (ABCC2), ABCC2 (gene 1244); experiment: LTEA_HepaRG_ABCC2: Life Technologies and Expression Analysis (LTEA) Assay for ABC Transporter (ABCC2) using HepaRG (AID 2283464)
In short: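 Endpoint is ABCC2 transcript level from qRT-PCR, normalized to three housekeeping genes and fitted bidirectionally relative to DMSO. Human HepaRG cells received test chemical for 48 h at up to 100 uM (8 points, half-log steps, 0.5% DMSO), duplicate wells.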

[15] = read-out: Broad substrate specificity ATP-binding cassette transporter ABCG2 (Homo sapiens) (UniProt Q9UNQ0); experiment: LTEA_HepaRG_ABCG2: Life Technologies and Expression Analysis (LTEA) Assay for ABC Transporter (ABCG2) using HepaRG (AID 2283465)
In short: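 Read-out is ABCG2 mRNA induction or loss quantified by qRT-PCR after 48 h chemical treatment of human HepaRG cells, normalized to three housekeeping genes. Concentrations reached 100 uM top in half-log steps; fitting was bidirectional against 0.5% DMSO.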

[16] = read-out: ATP-citrate lyase (ACLY), ACLY (gene 47); experiment: LTEA_HepaRG_ACLY: Life Technologies and Expression Analysis (LTEA) Assay for ATP-citrate lyase (ACLY) using HepaRG (AID 2283466)
In short: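 HepaRG, 48 h exposure, 8-pt half-log dilutions (top 100 uM), 0.5% DMSO. Readout: ACLY mRNA, TaqMan qRT-PCR, housekeeping-normalized (ACTB/GAPDH/POLR2A). Bidirectional curve fit vs DMSO.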

[17] = read-out: Peroxisomal acyl-coenzyme A oxidase 1 (ACOX1) gene, ACOX1 (gene 51); experiment: LTEA_HepaRG_ACOX1: Life Technologies and Expression Analysis (LTEA) Assay for Peroxisomal acyl-coenzyme A oxidase 1 (ACOX1) gene using HepaRG (AID 2283467)
In short: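 Measured by qRT-PCR against three housekeeping genes: ACOX1 transcript change in human HepaRG cells after 48 h dosing. Concentrations ran up to 100 uM in half-log steps. Curves were fitted bidirectionally relative to 0.5% DMSO.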

[18] = read-out: Alkaline Phosphatase, Placental (ALPP) gene, ALPP (gene 250); experiment: LTEA_HepaRG_ALPP: Life Technologies and Expression Analysis (LTEA) Assay for Alkaline Phosphatase, Placental (ALPP) gene using HepaRG (AID 2283468)
In short: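 ALPP transcript level, measured by qRT-PCR and normalized to three housekeeping genes (ACTB, GAPDH, POLR2A), after 48 h dosing of differentiated HepaRG in serum-free induction medium. Top concentration 100 uM with half-log dilutions (8 points, 0.5% DMSO, duplicates); bidirectional fitting relative to DMSO.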

[19] = read-out: Bcl-2 (BAD) gene, BAD (gene 572); experiment: LTEA_HepaRG_BAD: Life Technologies and Expression Analysis (LTEA) Assay for Bcl-2 (BAD) gene using HepaRG (AID 2283469)
In short: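 BAD transcript change, measured by qRT-PCR against three housekeeping genes and fitted in both directions relative to 0.5% DMSO, after 48 h chemical treatment of human HepaRG liver cells at concentrations up to 100 uM.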

Measured: AC50

Sequence of Broad substrate specificity ATP-binding cassette transporter ABCG2 (Homo sapiens) (Q9UNQ0 whole entry, looked up): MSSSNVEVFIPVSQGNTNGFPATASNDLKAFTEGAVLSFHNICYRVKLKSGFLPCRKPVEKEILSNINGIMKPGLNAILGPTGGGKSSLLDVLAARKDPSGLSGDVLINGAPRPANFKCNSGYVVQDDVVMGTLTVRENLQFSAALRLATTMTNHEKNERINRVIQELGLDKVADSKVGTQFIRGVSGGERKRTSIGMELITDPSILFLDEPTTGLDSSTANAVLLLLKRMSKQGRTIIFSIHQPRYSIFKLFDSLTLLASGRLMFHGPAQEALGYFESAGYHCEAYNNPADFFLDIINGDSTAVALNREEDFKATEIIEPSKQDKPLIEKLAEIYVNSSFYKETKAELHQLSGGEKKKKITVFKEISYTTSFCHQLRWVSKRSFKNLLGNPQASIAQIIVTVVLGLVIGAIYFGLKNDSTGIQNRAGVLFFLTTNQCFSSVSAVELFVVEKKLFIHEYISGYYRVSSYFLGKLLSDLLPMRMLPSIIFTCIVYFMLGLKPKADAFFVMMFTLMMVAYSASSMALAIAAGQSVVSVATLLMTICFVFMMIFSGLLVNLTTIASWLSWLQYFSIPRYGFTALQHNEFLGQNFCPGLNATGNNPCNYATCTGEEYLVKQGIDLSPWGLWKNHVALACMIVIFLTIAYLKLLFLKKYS

CCC(C)n1c(=O)[nH]c(C)c(Br)c1=O (configuration not stated)
active: [2] 27.6 µM | [3] 40.4 µM | [4] 29 µM | [5] 5.11 µM | [9] 14.3 µM | [11] 28.5 µM | [13] 30 µM | [17] 21.6 µM
inactive: all other assays above

N#Cc1c(Cl)cccc1Cl
active: [5] 50 µM
not listed: [8] | [9]
inactive: all other assays above

CC(C)(C)C(=O)C(Oc1ccc(Cl)cc1)n1cncn1 (configuration not stated)
active: [5] 37 µM | [10] 7.7 µM | [14] 16.8 µM | [16] 66.5 µM
not listed: [8] | [9] | [18]
inactive: all other assays above

CC(C)NC(=O)N1CC(=O)N(c2cc(Cl)cc(Cl)c2)C1=O
inactive: [1] | [7] | [8] | [12] | [13] | [14] | [16] | [19]
active: [2] 23.8 µM | [3] 13.3 µM | [4] 17 µM | [5] 5.2 µM | [6] 20.2 µM | [9] 7.56 µM | [10] 3.58 µM | [11] 26.3 µM | [15] 15 µM | [17] 14.4 µM

CCOP(=S)(OCC)Oc1nc(Cl)n(C(C)C)n1
active: [4] 24.7 µM | [5] 9.25 µM | [12] 50 µM | [13] 1.64 µM | [16] 33.5 µM | [17] 9.48 µM
not listed: [18]
inactive: all other assays above

CC(C)=CC1C(C(=O)OCc2coc(Cc3ccccc3)c2)C1(C)C (configuration not stated)
active: [5] 60.8 µM | [10] 29.3 µM | [13] 50 µM | [14] 50 µM
not listed: [8] | [9]
inactive: all other assays above

Cc1cnc(C2=NC(C)(C(C)C)C(=O)N2)c(C(=O)O)c1 (configuration not stated)
active: [5] 71.2 µM
not listed: [9]
inactive: all other assays above

CC(C)C1(C)N=C(c2ncccc2C(=O)O)NC1=O (configuration not stated)
not listed: [18]
inactive: all other assays above

COc1cc(OC)nc(NC(=O)NS(=O)(=O)c2ncccc2OCC(F)(F)F)n1
active: [5] 21 µM | [10] 31.3 µM
not listed: [8] | [9] | [18]
inactive: all other assays above

Nc1c(Cl)c(F)nc(OCC(=O)O)c1Cl
not listed: [8] | [9] | [18]
inactive: all other assays above

O=C(O)c1c(Cl)ccc2cc(Cl)cnc12
active: [8] 0.00381 µM
not listed: [9] | [18]
inactive: all other assays above

COc1ccc(-c2ccccc2)cc1NNC(=O)OC(C)C
active: [5] 75.1 µM
not listed: [9] | [18]
inactive: all other assays above

Clc1cccc(C(Cl)(Cl)Cl)n1
not listed: [8]
inactive: all other assays above

CCN(CC)c1nc(C)cc(OP(=S)(OC)OC)n1
active: [5] 31.1 µM | [14] 19.9 µM
not listed: [8] | [9]
inactive: all other assays above
